# Laboratory results from the supplement of paper PMC8728848.
# The full list was thinned out, with the strongest signals kept by preference.
# How the values were obtained:
# Assay in all cases: glycan array binding signal (z-score within array); higher = stronger binding
# Conditions in all cases: glycan notation: IUPAC condensed, linker removed
# [1] = biological target: Fuc(a1-2)Gal(b1-3)GlcNAc(b1-2)Man(a1-3)[Fuc(a1-2)Gal(b1-3)GlcNAc(b1-2)Man(a1-6)]Man(b1-4)GlcNAc(b1-4)[Fuc(a1-6)]GlcNAc
# Outline: (§1)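 The Consortium for Functional Glycomics database supplied 3228 glycan arrays, of which those lacking an available protein sequence were dropped. The binding signal, a within-array Z-score, was averaged across arrays of the same protein sequence and across linkers. Negative scores can be read as non-binding.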
# [2] = biological target: Fuc(a1-2)Gal(b1-4)[Fuc(a1-3)]GlcNAc
# Outline: as §1
# [3] = biological target: Fuc(a1-2)Gal(b1-4)[Fuc(a1-3)]GlcNAc(b1-2)Man(a1-3)[Fuc(a1-2)Gal(b1-4)[Fuc(a1-3)]GlcNAc(b1-2)Man(a1-6)]Man(b1-4)GlcNAc(b1-4)[Fuc(a1-6)]GlcNAc
# Outline: as §1
# Fuc(a1-2)[Gal(a1-3)]Gal = biological target: Fuc(a1-2)[Gal(a1-3)]Gal
# Outline: as §1
# [4] = biological target: Fuc(a1-2)[GalNAc(a1-3)]Gal(b1-3)GlcNAc(b1-2)Man(a1-3)[Fuc(a1-2)[GalNAc(a1-3)]Gal(b1-3)GlcNAc(b1-2)Man(a1-6)]Man(b1-4)GlcNAc(b1-4)GlcNAc
# Outline: as §1
# [5] = biological target: Fuc(a1-2)[GalNAc(a1-3)]Gal(b1-3)GlcNAc(b1-2)Man(a1-3)[Fuc(a1-2)[GalNAc(a1-3)]Gal(b1-3)GlcNAc(b1-2)Man(a1-6)]Man(b1-4)GlcNAc(b1-4)[Fuc(a1-6)]GlcNAc
# Outline: as §1
# [6] = biological target: Fuc(a1-2)[GalNAc(a1-3)]Gal(b1-3)GlcNAc(b1-6)GalNAc
# Outline: as §1
# [7] = biological target: Fuc(a1-3)[Gal(b1-4)]GlcNAc6S
# Outline: as §1
# [8] = biological target: Gal(a1-3)Gal(b1-3)GlcNAc(b1-2)Man
# Outline: as §1
# [9] = biological target: Gal(a1-4)Gal(b1-4)GlcNAc(b1-2)Man(a1-3)[Gal(a1-4)Gal(b1-4)GlcNAc(b1-2)Man(a1-6)]Man(b1-4)GlcNAc(b1-4)GlcNAc
# Outline: as §1
# Gal(b1-3)Gal = biological target: Gal(b1-3)Gal
# Outline: as §1
# [10] = biological target: Gal(b1-3)GlcNAc(b1-2)Man(a1-3)[Gal(b1-3)GlcNAc(b1-2)Man(a1-6)]Man(b1-4)GlcNAc(b1-4)[Fuc(a1-6)]GlcNAc
# Outline: as §1
# [11] = biological target: Gal(b1-3)GlcNAc(b1-2)Man(a1-3)[GlcNAc(b1-4)][Gal(b1-3)GlcNAc(b1-2)Man(a1-6)]Man(b1-4)GlcNAc(b1-4)GlcNAc
# Outline: as §1
# [12] = biological target: Gal(b1-4)GalNAc(a1-3)[Fuc(a1-2)]Gal(b1-4)GlcNAc
# Outline: as §1
# Gal(b1-4)GlcNAc(b1-2)Man = biological target: Gal(b1-4)GlcNAc(b1-2)Man
# Outline: as §1
# [13] = biological target: Gal(b1-4)GlcNAc(b1-2)Man(a1-3)[GlcNAc(b1-2)Man(a1-6)]Man(b1-4)GlcNAc(b1-4)GlcNAc
# Outline: as §1
# [14] = biological target: Gal(b1-4)GlcNAc(b1-2)[Gal(b1-4)GlcNAc(b1-4)]Man(a1-3)[Gal(b1-4)GlcNAc(b1-2)Man(a1-6)]Man(b1-4)GlcNAc(b1-4)GlcNAc
# Outline: as §1
# [15] = biological target: Gal(b1-4)GlcNAc(b1-3)Gal(b1-4)GlcNAc(b1-2)Man(a1-3)[Gal(b1-4)GlcNAc(b1-3)Gal(b1-4)GlcNAc(b1-2)Man(a1-6)]Man(b1-4)GlcNAc(b1-4)[Fuc(a1-6)]GlcNAc
# Outline: as §1
# [16] = biological target: Gal(b1-4)GlcNAc(b1-3)Gal(b1-4)GlcNAc(b1-3)Gal(b1-4)GlcNAc(b1-3)Gal(b1-4)GlcNAc(b1-2)Man(a1-3)[Gal(b1-4)GlcNAc(b1-3)Gal(b1-4)GlcNAc(b1-3)Gal(b1-4)GlcNAc(b1-3)Gal(b1-4)GlcNAc(b1-2)Man(a1-6)]Man(b1-4)GlcNAc(b1-4)[Fuc(a1-6)]GlcNAc
# Outline: as §1
# [17] = biological target: Gal(b1-4)GlcNAc(b1-3)Gal(b1-4)GlcNAc(b1-3)Gal(b1-4)GlcNAc(b1-3)Gal(b1-4)GlcNAc(b1-3)Gal(b1-4)GlcNAc(b1-2)Man(a1-3)[Gal(b1-4)GlcNAc(b1-3)Gal(b1-4)GlcNAc(b1-3)Gal(b1-4)GlcNAc(b1-3)Gal(b1-4)GlcNAc(b1-3)Gal(b1-4)GlcNAc(b1-2)Man(a1-6)]Man(b1-4)GlcNAc(b1-4)[Fuc(a1-6)]GlcNAc
# Outline: as §1
# [18] = biological target: Gal(b1-4)GlcNAc(b1-6)GalNAc
# Outline: as §1
# Gal3S(b1-3)GalNAc = biological target: Gal3S(b1-3)GalNAc
# Outline: as §1
# Gal3S(b1-3)GlcNAc = biological target: Gal3S(b1-3)GlcNAc
# Outline: as §1
# Gal3S(b1-4)Glc = biological target: Gal3S(b1-4)Glc
# Outline: as §1
# [19] = biological target: GalNAc(b1-3)Gal(a1-4)Gal(b1-4)GlcNAc
# Outline: as §1
# GalNAc3S(b1-4)GlcNAc = biological target: GalNAc3S(b1-4)GlcNAc
# Outline: as §1
# [20] = biological target: GlcNAc(a1-4)Gal(b1-4)GlcNAc(b1-3)Gal(b1-4)GlcNAc(b1-3)Gal(b1-4)GlcNAc
# Outline: as §1
# [21] = biological target: GlcNAc(b1-2)[GlcNAc(b1-4)]Man(a1-3)[GlcNAc(b1-2)Man(a1-6)]Man(b1-4)GlcNAc(b1-4)GlcNAc
# Outline: as §1
# [22] = biological target: GlcNAc(b1-2)[GlcNAc(b1-6)]Man(a1-6)[GlcNAc(b1-4)][GlcNAc(b1-2)Man(a1-3)]Man(b1-4)GlcNAc(b1-4)GlcNAc
# Outline: as §1
# [23] = biological target: GlcNAc(b1-3)Gal(b1-4)GlcNAc(b1-6)[Gal(b1-3)]GalNAc
# Outline: as §1
binder,measurement,setting,value
"cFel (Cyprinus carpio), P68512 (protein) LDCTVIDGNLKQIDAGSGSVVGVNNLNETFVLIDNVFTKISGSLKHFSVGPAGQLGVNTANNIFKYQSGGFVQLAGLLKQVDAGGDQIIAGVNMYDDIYCLNMDANNKWPSSNTPWVQINGKLKYYSCGPYSCWGVNSNDQIFIMKDVSSNVCSGSGSFINIPGLLSMIEVATDGSVFGVNSQGNLYQRTGVTRSKPDGTDWISMVACPNGHKHVSFDLGVLWLVCVDGSIRKCILTD",glycan array binding signal (z-score),[1],-0.998
same,glycan array binding signal (z-score),[2],0.152
same,glycan array binding signal (z-score),[3],3.47
same,glycan array binding signal (z-score),Fuc(a1-2)[Gal(a1-3)]Gal,2.61
same,glycan array binding signal (z-score),[4],0.309
same,glycan array binding signal (z-score),[5],3.12
same,glycan array binding signal (z-score),[6],2.93
same,glycan array binding signal (z-score),[7],0.043
same,glycan array binding signal (z-score),[8],0.809
same,glycan array binding signal (z-score),[9],-0.901
same,glycan array binding signal (z-score),Gal(b1-3)Gal,-0.479
same,glycan array binding signal (z-score),[10],-1.57
same,glycan array binding signal (z-score),[11],3.37
same,glycan array binding signal (z-score),[12],0.995
same,glycan array binding signal (z-score),Gal(b1-4)GlcNAc(b1-2)Man,0.263
same,glycan array binding signal (z-score),[13],0.271
same,glycan array binding signal (z-score),[14],3.29
same,glycan array binding signal (z-score),[15],-0.29
same,glycan array binding signal (z-score),[16],-0.084
same,glycan array binding signal (z-score),[17],1.98
same,glycan array binding signal (z-score),[18],1.54
same,glycan array binding signal (z-score),Gal3S(b1-3)GalNAc,-0.627
same,glycan array binding signal (z-score),Gal3S(b1-3)GlcNAc,-0.636
same,glycan array binding signal (z-score),Gal3S(b1-4)Glc,1.24
same,glycan array binding signal (z-score),[19],4.96
same,glycan array binding signal (z-score),GalNAc3S(b1-4)GlcNAc,-0.547
same,glycan array binding signal (z-score),[20],-0.344
same,glycan array binding signal (z-score),[21],-0.869
same,glycan array binding signal (z-score),[22],-0.817
same,glycan array binding signal (z-score),[23],1.15
